What all share (conditions): mRNA level, 48 h; actives raise or lower the signal
Read-out in assay [1]: Cytochrome P450 (CYP24A1), CYP24A1 (gene 1591)
Briefly: LTEA_HepaRG_CYP24A1: Life Technologies and Expression Analysis (LTEA) Assay for Cytochrome P450 (CYP24A1) using HepaRG (AID 2283478). Summed up: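 HepaRG, 48 h chemical exposure, 8-pt half-log CRC from 100 uM, 0.5% DMSO vehicle, duplicates. Endpoint: CYP24A1 mRNA by Fluidigm TaqMan qRT-PCR, normalized ACTB/GAPDH/POLR2A; gain/loss fit vs DMSO.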

Read-out in assay [2]: Cytochrome P450 (CYP1A2), CYP1A2 (gene 1544)
Briefly: LTEA_HepaRG_CYP1A2: Life Technologies and Expression Analysis (LTEA) Assay for Cytochrome P450 (CYP1A2) using HepaRG (AID 2283479). The method in brief: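 CYP1A2 transcript induction or loss, quantified by Fluidigm qRT-PCR against three housekeeping genes, was fitted bidirectionally against 0.5% DMSO controls. Human HepaRG cells received eight half-log concentrations from 100 uM over 48 h.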

Read-out in assay [3]: cysteine-aspartic acid protease (CASP8), CASP8 (gene 841)
Briefly: LTEA_HepaRG_CASP8: Life Technologies and Expression Analysis (LTEA) Assay for cysteine-aspartic acid protease (CASP8) using HepaRG (AID 2283480). The method in brief:
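HepaRG, 48 h exposure, duplicate wells; 8 conc, half-log from 100 uM, 0.5% DMSO. Serum-free induction medium. CASP8 mRNA by TaqMan qRT-PCR, norm. ACTB/GAPDH/POLR2A; gain/loss fitted vs DMSO.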

Read-out in assay [4]: Cytochrome P450 (CYP2B6), CYP2B6 (gene 1555)
Briefly: LTEA_HepaRG_CYP2B6: Life Technologies and Expression Analysis (LTEA) Assay for Cytochrome P450 (CYP2B6) using HepaRG (AID 2283481). Summed up: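 HepaRG cells plated 48 h, switched to serum-free induction medium, then dosed 48 h (8 points, half-log from 100 uM, 0.5% DMSO). RNA isolated; CYP2B6 expression measured by qRT-PCR; gain or loss fitted relative to DMSO.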

Read-out in assay [5]: Cytochrome P450 2C19 (Homo sapiens) (UniProt P33261)
Briefly: LTEA_HepaRG_CYP2C19: Life Technologies and Expression Analysis (LTEA) Assay for CYP2C19 using HepaRG (AID 2283482). Summed up: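 Transcript levels of CYP2C19 were quantified by qRT-PCR after HepaRG cells were treated for 48 hours with test chemicals up to 100 uM (eight half-log concentrations, 0.5% DMSO vehicle). Gain or loss of signal was fitted relative to DMSO.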

Read-out in assay [6]: CYP2C8 (gene 1558)
Briefly: LTEA_HepaRG_CYP2C8: Life Technologies and Expression Analysis (LTEA) Assay for CYP2C8 using HepaRG (AID 2283483). Summed up:
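CYP2C8 mRNA induction or loss, by qRT-PCR normalized to ACTB/GAPDH/POLR2A, is read in HepaRG cells after 48 h treatment. Concentrations run from 100 uM down in half-log dilutions, with 0.5% DMSO as vehicle and baseline.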

Read-out in assay [7]: CYP2C9 (gene 1559)
Briefly: LTEA_HepaRG_CYP2C9: Life Technologies and Expression Analysis (LTEA) Assay for CYP2C9 using HepaRG (AID 2283484). The method in brief:
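Cells plated 48 h, switched to serum-free induction medium, then treated in duplicate for 48 h at eight concentrations (max 100 uM, 0.5% DMSO). RNA then analysed by qRT-PCR for CYP2C9; curves fitted in both directions relative to DMSO.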

Read-out in assay [8]: CYP2E1 (gene 1571)
Briefly: LTEA_HepaRG_CYP2E1: Life Technologies and Expression Analysis (LTEA) Assay for CYP2E1 using HepaRG (AID 2283485). The method in brief:
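HepaRG cells, plated 48 h, then exposed 48 h in serum-free induction medium to eight half-log concentrations from 100 uM in 0.5% DMSO, duplicate. CYP2E1 mRNA by qRT-PCR, normalized to ACTB/GAPDH/POLR2A; bidirectional fit versus DMSO.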

Read-out in assay [9]: CYP4A11 (gene 1579)
Briefly: LTEA_HepaRG_CYP4A11: Life Technologies and Expression Analysis (LTEA) Assay for CYP4A11 using HepaRG (AID 2283486). Summed up: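 HepaRG, 48 h chem exposure, 8 conc (100 uM top, half-log), 0.5% DMSO vehicle; qRT-PCR readout, housekeeping-gene normalized; bidirectional curve fit vs DMSO baseline.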

Read-out in assay [10]: DNA damage-inducible transcript 3 (DDIT3), DDIT3 (gene 1649)
Briefly: LTEA_HepaRG_DDIT3: Life Technologies and Expression Analysis (LTEA) Assay for DNA damage-inducible transcript 3 (DDIT3) using HepaRG (AID 2283488). Summed up: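 HepaRG cells, 48 h after plating, exposed 48 h in serum-free induction medium to 8 half-log concentrations up to 100 uM in 0.5% DMSO, in duplicate. DDIT3 mRNA measured by TaqMan qRT-PCR, normalized to ACTB, GAPDH and POLR2A. Fitted bidirectionally against DMSO.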

Read-out in assay [11]: Pro-epidermal growth factor (Homo sapiens) (UniProt P01133)
Briefly: LTEA_HepaRG_EGF: Life Technologies and Expression Analysis (LTEA) Assay for Epidermal growth factor (EGF) using HepaRG (AID 2283489). Summed up: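 HepaRG, 48 h dosing, 100 uM top, half-log x8, 0.5% DMSO. Readout: TaqMan qRT-PCR (Fluidigm array), housekeeping-normalized. Gain or loss of signal fit vs DMSO.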

Read-out in assay [12]: Early growth response protein 1 (EGR1) transcription factor, EGR1 (gene 1958)
Briefly: LTEA_HepaRG_EGR1: Life Technologies and Expression Analysis (LTEA) Assay for Early growth response protein 1 (EGR1) transcription factor using HepaRG (AID 2283490). Summed up: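 Read-out is EGR1 mRNA level by qRT-PCR, normalized to three housekeeping genes and analysed for gain or loss of signal against 0.5% DMSO. Source cells: human HepaRG, treated 48 h at up to 100 uM in half-log dilutions.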

Read-out in assay [13]: Ezrin (EZR), EZR (gene 7430)
Briefly: LTEA_HepaRG_EZR: Life Technologies and Expression Analysis (LTEA) Assay for Ezrin (EZR) using HepaRG (AID 2283491). Summed up:
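Gain or loss of EZR mRNA is scored relative to 0.5% DMSO in human HepaRG cultures treated 48 h with test chemicals in duplicate, eight half-log concentrations from 100 uM.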

Read-out in assay [14]: Cytochrome P450 3A7 (Homo sapiens) (UniProt P24462)
Briefly: LTEA_HepaRG_CYP3A7: Life Technologies and Expression Analysis (LTEA) Assay for CYP3A7 using HepaRG (AID 2283492). The method in brief: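 Human HepaRG liver cells, 48 h post-plating, switched to serum-free induction medium and exposed in duplicate for 48 h. Dosing: 100 uM top, half-log dilutions, 8 points, 0.5% DMSO vehicle. Read-out: CYP3A7 mRNA, gain or loss fitted against DMSO baseline.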

Read-out in assay [15]: CYP3A5 (gene 1577)
Briefly: LTEA_HepaRG_CYP3A5: Life Technologies and Expression Analysis (LTEA) Assay for CYP3A5 using HepaRG (AID 2283493). The method in brief:
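HepaRG cells, plated 48 h then in serum-free induction medium, dosed in duplicate for 48 h with eight half-log concentrations up to 100 uM in 0.5% DMSO. Gene mRNA by Fluidigm TaqMan qRT-PCR, normalized to ACTB, GAPDH, POLR2A.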

Read-out in assay [16]: Fatty Acid-Binding Protein 1 (FABP1), FABP1 (gene 2168)
Briefly: LTEA_HepaRG_FABP1: Life Technologies and Expression Analysis (LTEA) Assay for Fatty Acid-Binding Protein 1 (FABP1) using HepaRG (AID 2283494). Summed up: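 HepaRG, 48 h post-plating switched to serum-free induction medium, then dosed 48 h (duplicate, 8 pts, ≤100 uM, 0.5% DMSO). RNA → Fluidigm TaqMan qRT-PCR, FABP1 normed to ACTB/GAPDH/POLR2A. Bidirectional curve fit vs DMSO.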

Read-out in assay [17]: Cytochrome P450 4A22 (Homo sapiens) (UniProt Q5TCH4)
Briefly: LTEA_HepaRG_CYP4A22: Life Technologies and Expression Analysis (LTEA) Assay for Cytochrome P450 4A22 (CYP4A22) using HepaRG (AID 2283495). The method in brief: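 Readout is CYP4A22 transcript induction or loss, quantified by qRT-PCR and normalized to ACTB, GAPDH and POLR2A. Human HepaRG cells receive test chemicals for 48 h at eight half-log concentrations from 100 uM in 0.5% DMSO.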

Read-out in assay [18]: Cytochrome P450 7A1 (Homo sapiens) (UniProt P22680)
Briefly: LTEA_HepaRG_CYP7A1: Life Technologies and Expression Analysis (LTEA) Assay for Cytochrome P450 7A1 (CYP7A1) using HepaRG (AID 2283496). The method in brief: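 HepaRG cells plated 48 h, then switched to serum-free induction medium and exposed in duplicate for 48 h to 8-point half-log series from 100 uM in 0.5% DMSO. CYP7A1 mRNA by qRT-PCR (TaqMan), normalized to ACTB/GAPDH/POLR2A; bidirectional fit versus DMSO.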

Read-out in assay [19]: Glutathione S-Transferase (GSTA2), GSTA2 (gene 2939)
Briefly: LTEA_HepaRG_GSTA2: Life Technologies and Expression Analysis (LTEA) Assay for Glutathione S-Transferase (GSTA2) using HepaRG (AID 2283497). Summed up: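 HepaRG, 48 h dosing, 8-pt half-log CRC from 100 uM, 0.5% DMSO vehicle, n=2; RNA → Fluidigm TaqMan qRT-PCR; GSTA2 vs ACTB/GAPDH/POLR2A; gain/loss fit vs DMSO.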

Read-out in assay [20]: Cytochrome P450 3A4 (Homo sapiens) (UniProt P08684)
Briefly: LTEA_HepaRG_CYP3A4: Life Technologies and Expression Analysis (LTEA) Assay for CYP3A4 using HepaRG (AID 2283487). Summed up:
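In a human hepatic line (HepaRG), duplicate wells were treated 48 h with up to 100 uM chemical in half-log dilutions. Endpoint: CYP3A4 mRNA induction or loss relative to 0.5% DMSO vehicle, by qRT-PCR.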

Structures are written as SMILES. The source made the active and inactive calls. How the source made its calls: active means hit-call score of the fitted dose curve at least 0.9, where 1 is the maximum; inactive means score below 0.9.

Chain of Cytochrome P450 2C19 (Homo sapiens) (P33261 whole entry, looked up): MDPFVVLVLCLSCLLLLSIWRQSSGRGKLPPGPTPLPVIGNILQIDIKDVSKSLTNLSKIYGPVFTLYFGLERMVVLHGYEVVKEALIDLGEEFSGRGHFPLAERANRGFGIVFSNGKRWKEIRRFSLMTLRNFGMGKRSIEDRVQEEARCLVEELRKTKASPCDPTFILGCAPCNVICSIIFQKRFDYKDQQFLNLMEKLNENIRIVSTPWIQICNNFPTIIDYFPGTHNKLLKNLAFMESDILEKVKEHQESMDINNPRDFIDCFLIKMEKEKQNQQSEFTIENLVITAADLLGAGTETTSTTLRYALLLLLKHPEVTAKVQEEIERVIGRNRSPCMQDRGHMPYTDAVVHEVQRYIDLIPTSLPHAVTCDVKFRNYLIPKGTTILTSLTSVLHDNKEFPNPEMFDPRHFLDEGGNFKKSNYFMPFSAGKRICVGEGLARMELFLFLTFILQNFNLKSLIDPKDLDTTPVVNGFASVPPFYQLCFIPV
Chain of Cytochrome P450 3A7 (Homo sapiens) (P24462 whole entry, looked up): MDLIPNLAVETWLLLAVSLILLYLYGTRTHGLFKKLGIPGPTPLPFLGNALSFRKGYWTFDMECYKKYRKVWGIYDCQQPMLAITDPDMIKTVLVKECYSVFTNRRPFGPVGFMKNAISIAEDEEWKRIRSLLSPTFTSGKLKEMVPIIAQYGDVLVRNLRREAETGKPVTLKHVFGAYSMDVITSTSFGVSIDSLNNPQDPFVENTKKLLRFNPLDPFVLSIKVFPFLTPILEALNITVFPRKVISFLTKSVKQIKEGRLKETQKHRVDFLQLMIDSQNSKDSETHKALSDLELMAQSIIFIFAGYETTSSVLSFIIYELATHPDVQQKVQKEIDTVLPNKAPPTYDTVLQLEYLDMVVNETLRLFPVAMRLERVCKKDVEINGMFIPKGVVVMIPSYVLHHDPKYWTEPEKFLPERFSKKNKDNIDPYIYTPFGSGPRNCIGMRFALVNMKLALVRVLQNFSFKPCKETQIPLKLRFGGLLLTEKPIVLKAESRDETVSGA
Chain of Cytochrome P450 3A4 (Homo sapiens) (P08684 whole entry, looked up): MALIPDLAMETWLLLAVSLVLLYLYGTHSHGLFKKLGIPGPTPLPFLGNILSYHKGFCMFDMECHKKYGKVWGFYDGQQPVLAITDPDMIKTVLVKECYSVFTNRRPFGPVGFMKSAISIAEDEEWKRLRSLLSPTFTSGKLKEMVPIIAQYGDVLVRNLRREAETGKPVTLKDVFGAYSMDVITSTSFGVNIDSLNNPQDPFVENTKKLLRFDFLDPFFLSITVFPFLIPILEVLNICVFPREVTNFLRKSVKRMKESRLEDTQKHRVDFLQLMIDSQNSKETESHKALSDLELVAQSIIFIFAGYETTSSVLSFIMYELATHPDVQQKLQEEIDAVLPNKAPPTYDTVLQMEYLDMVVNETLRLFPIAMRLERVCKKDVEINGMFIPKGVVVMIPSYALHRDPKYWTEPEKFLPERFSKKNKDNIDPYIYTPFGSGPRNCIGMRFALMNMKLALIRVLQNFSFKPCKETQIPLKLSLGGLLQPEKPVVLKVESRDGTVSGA

Take `COc1cc(C(C)C)c2c(c1)S(=O)(=O)N(COc1cc(=O)n3cccc(OCCN4CCCCC4)c3n1)C2=O`: the compound was called inactive in [1], in assay [3], in [10] and in assay [13]. The AC50 in assay [2] was 20.2 µM (active); in [4], 22.5 µM (active); in assay [5], 19.3 µM (active); in assay [6], 19.9 µM (active); in [7], 23.6 µM (active); in assay [8] it was 17.2 µM (active). Besides, the AC50 in assay [9] was 20.8 µM (active); in [11], 8.03 µM (active); in assay [12] it was 15.4 µM (active); in assay [14], 23.6 µM (active); in assay [15], 20.9 µM (active); in assay [16] it was 21.7 µM (active). The values for the concentration at half-maximal activity (AC50) in assay [17], in assay [18] and in [19] were 20.9 µM (active), 19.6 µM (active) and 20.5 µM (active), respectively.
Turning to `CCc1ccc(O)c(C(C)(C)C)c1`, the compound was classed as inactive in [1], in assay [2], in [3], in [4], in assay [5] and in assay [6]. Besides, the call in [7], in assay [8], in assay [9], in assay [20], in assay [10] and in assay [11] was inactive. Moreover, the result in assay [12], in assay [13], in [14], in [15], in assay [16] and in assay [18] was inactive. For the same compound, in assay [19], the result was inactive.
Regarding `CC[C@H](C)C(=O)O[C@H]1C[C@H](O)C=C2C=C[C@H](C)[C@H](CC[C@@H](O)C[C@@H](O)CC(=O)O)[C@H]21`, the result in assay [1], in assay [3], in assay [4], in assay [5], in assay [6] and in assay [7] was inactive. The result in assay [9], in assay [20], in [11], in assay [12], in assay [13] and in assay [14] was inactive. Further, the outcome in assay [15], in assay [17], in assay [18] and in assay [19] was inactive. Besides, the figures for the half-maximal activity concentration (AC50) in assay [2], in assay [8] and in assay [16] were 3.09 µM (active), 50 µM (active) and 3.68 µM (active), respectively.
Consider `CCOc1ccc2[nH]cc(C(=O)NCc3ccccc3)c(=O)c2n1`, for which the result in assay [1], in assay [3], in assay [4], in assay [5], in assay [6] and in assay [7] was inactive. Moreover, the result in assay [10], in assay [11], in assay [12], in assay [13], in assay [14] and in assay [15] was inactive. Further, the call in assay [16], in [18] and in assay [19] was inactive. Also, the AC50 in assay [2] was 32 µM (active); in assay [8], 63 µM (active); in [9], 76.5 µM (active); in assay [20], 29.2 µM (active).
For `CCCCCCCCCCCCCCO`, the outcome in assay [1], in assay [3], in assay [4], in assay [5], in [6] and in assay [7] was inactive. In addition, the compound was called inactive in assay [8], in [9], in [20], in assay [11], in assay [12] and in assay [13]. In addition, the outcome in assay [14], in assay [15], in assay [16], in assay [18] and in assay [19] was inactive. Moreover, the AC50 in [2] is 50 µM (active).
On to `OCCOCCOCCO`, for which the call in [1], in assay [2], in assay [3], in assay [4], in [5] and in assay [6] was inactive. The compound was classed as inactive in [7], in assay [8], in [9], in assay [10], in assay [11] and in [12]. In addition, the outcome in assay [13], in [14], in assay [15], in [16], in assay [18] and in assay [19] was inactive.

For orientation: AC50 means the concentration at which the activity in the assay is half-maximal.

The values are drawn from PubChem BioAssay (EPA / NIEHS).
